Test results as given in PubChem BioAssay (Tox21).
Inconclusive results are not listed. Where a call stands in place of a potency, no number is given. The source made the active and inactive calls. Calls come from the whole dose curve; as a rule, active = well fitted cell-killing curve with a large enough effect in the repeat runs; inconclusive = weak or mixed curves, or effect the other way; inactive = flat fitted curve, though single readings scatter.

Assay: qHTS assay to identify small molecule antagonists of the androgen receptor (AR) signaling pathway using the MDA cell line - cell viability counter screen (AID 743041; note: nearly all actives have a fitted effect of over 45% in size)
Settings: MDA-kb2 viability, CellTiter-Fluor, 16 h, cells co-treated with R1881 androgen agonist; series mostly up to 70.3 µM
How it was run: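 Viability read by CellTiter-Fluor fluorescence in the same wells as the antagonist screen, added after 15.5 h of a 16 h, 37C exposure. Human breast carcinoma MDA-kb2 AR-luc cells, compounds co-dosed with agonist R1881.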

Compound	Potency
CC(=O)Oc1cccc(C(=O)O)c1OC(C)=O	inactive
OC1OC[C@@H](O)[C@H](O)[C@@H]1O (stereo partly specified)	inactive
CO[C@H]1[C@@H](O)[C@H](N)[C@@H](O[C@H]2O[C@H]([C@H](C)N)CC[C@H]2N)[C@H](O)[C@@H]1N(C)C(=O)CN	inactive
NCCCC[C@H](NC(=O)[C@@H]1CCCN1C(=O)[C@@H]1CSSC[C@H](N)C(=O)N[C@@H](Cc2ccccc2)C(=O)N[C@@H](Cc2ccccc2)C(=O)N[C@@H](CCC(N)=O)C(=O)N[C@@H](CC(N)=O)C(=O)N1)C(=O)NCC(N)=O	inactive
CC(=O)[C@@]1(O)CC[C@H]2[C@@H]3C=C(Cl)C4=CC(=O)[C@@H]5C[C@@H]5[C@]4(C)[C@H]3CC[C@@]21C	inactive
CCC(C)[C@@H](N)C(=O)O (stereo partly specified)	inactive
